Measurements taken from PubChem BioAssay AID624330 (Southern Research Specialized Biocontainment Screening …, 2012).
About 2,100 (0.62%) of roughly 340,000 compounds were called active.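 Rule for the calls: active = first-screen hits whose inhibition reached a set limit at any dose in the follow-up dose series; inconclusive = inhibition above the set first-screen limit but never retested; inactive = the rest.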 These entries were drawn from the full list. Entries with a potency or affinity are not part of this list.

Molecular target: Rac GTPase-activating protein 1 (Homo sapiens) (UniProt Q9H0H5)
Assay: blockers of MgcRacGAP-driven Rac1 GTP hydrolysis – biochemical, ADP Hunter fluorescence, primary and confirmatory, confirmation (AID 624330);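 note: fluorescence reports GDP produced by GAP-driven GTP hydrolysis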
Conditions: MgcRacGAP-stimulated Rac1 GTP hydrolysis, at 30 µM, stronger effect = higher value, GST-tagged Rac1 F28L mutant substrate

Sequence of Rac GTPase-activating protein 1 (Homo sapiens) (Q9H0H5 whole entry, looked up): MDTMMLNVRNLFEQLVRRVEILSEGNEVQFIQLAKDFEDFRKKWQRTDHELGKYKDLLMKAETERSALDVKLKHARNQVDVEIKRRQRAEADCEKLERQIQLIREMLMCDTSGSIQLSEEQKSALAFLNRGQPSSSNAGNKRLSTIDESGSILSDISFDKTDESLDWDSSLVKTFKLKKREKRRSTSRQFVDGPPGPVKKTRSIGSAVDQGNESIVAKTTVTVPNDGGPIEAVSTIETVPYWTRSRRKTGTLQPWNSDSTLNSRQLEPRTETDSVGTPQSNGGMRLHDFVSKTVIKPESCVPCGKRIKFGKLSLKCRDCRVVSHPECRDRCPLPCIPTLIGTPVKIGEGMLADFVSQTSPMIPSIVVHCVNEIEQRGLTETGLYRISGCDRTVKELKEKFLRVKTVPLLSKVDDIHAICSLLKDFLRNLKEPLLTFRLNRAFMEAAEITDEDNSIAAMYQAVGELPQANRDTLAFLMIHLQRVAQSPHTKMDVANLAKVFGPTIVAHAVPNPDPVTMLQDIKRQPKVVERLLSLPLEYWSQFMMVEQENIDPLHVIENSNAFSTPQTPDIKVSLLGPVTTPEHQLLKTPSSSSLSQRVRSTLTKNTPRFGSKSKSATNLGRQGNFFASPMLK

inhibition, inactive:
FC(F)(F)c1cccc(N2CCN(C3CC4CCC3C4)CC2)c1 (configuration not stated) -3.5%, CC(C(=O)NCCN1CCOCC1)(c1ccccc1)c1ccccc1 9.67%, CCN(Cc1cc(OC)c(OC)c(OC)c1)C(=S)Nc1cccc(SC)c1 8.44%, COc1ccccc1CNS(=O)(=O)c1cc(C(=O)NCC2CCCO2)c(Cl)cc1Cl (configuration not stated) 4.61%, O=C(c1nc[nH]c1C(=O)N1CCN(c2ccccc2)CC1)N1CCN(c2ccccc2)CC1 8.08%, CN(CC(=O)Nc1ccccc1C(F)(F)F)C(=O)COc1cccnc1[N+](=O)[O-] 2.02%, C/C(=N\NC(=O)c1ccc(Cl)cc1)c1ccccn1 -1.19%, Cc1sc2ncnc(N3CCC(C(=O)Nc4ccc(S(N)(=O)=O)cc4)CC3)c2c1C 6.51%, CC1CCCC(N2CCN(C(=O)c3cccc(F)c3)CC2)C1 (configuration not stated) 13.7%, O=C(c1cccc(F)c1)N1CCC(N2CCCCCC2)CC1 27%, CC(C)Oc1ccc(CNC(=O)c2cc(S(=O)(=O)N3CCOCC3)cn2C)cc1 7.69%, Cc1ccc2c(CC(=O)OCc3csc(C)n3)coc2c1 3%, Cc1ccc2c(CC(=O)O)coc2c1 -1.54%, COc1ccc(CN2CCN(C(=O)c3cc(-c4cccnc4)nc4ccc(Cl)cc34)CC2)c(OC)c1OC 0.91%, CCCn1c(=O)c2c(C(F)(F)F)cc(-c3ccco3)nc2n(CCC)c1=O 6.17%, COC(C(=O)N/N=C(\C)CC(=O)Nc1ccc(Cl)cc1C)c1ccccc1 (configuration not stated) 0.47%, C/C(CC(=O)Nc1ccc([N+](=O)[O-])cc1)=N\NC(=O)c1ccccc1O 3.2%, COc1cc(NC(=O)C/C(C)=N/NC(=O)C(OC)c2ccccc2)c(OC)cc1Cl (configuration not stated) 15.9%, C/C(CC(=O)Nc1ccc(N(C)C)cc1)=N\NC(=O)c1cnccn1 25.8%, C/C(CC(=O)Nc1ccc(N(C)C)cc1)=N\NC(=O)c1ccc(C(C)(C)C)cc1 14.2%, C/C(CC(=O)Nc1ccc(N(C)C)cc1)=N\NC(=O)c1ccccn1 16.9%, C/C(CC(=O)Nc1ccc(N(C)C)cc1)=N\NC(=O)c1ccc(Cl)cc1 21.2%, C/C(CC(=O)Nc1ccc([N+](=O)[O-])cc1)=N\NC(=O)c1ccccc1[N+](=O)[O-] 7.35%, CC1(C)CC(=O)C2=C(C1)C(c1cn(-c3ccccc3)nc1-c1ccccc1)C(C#N)=C(N)O2 (configuration not stated) 2.04%, Cc1cc(Br)cc(C)c1NC(=S)NC(=O)CC(C)C 7.74%, NC(N)=NS(=O)(=O)c1ccc(N/C=C/C(=O)c2ccc(Cl)c(Cl)c2)cc1 6.29%, COC(=O)[C@H](CCSC)NC(=O)Cn1cnc2c(OCc3ccccc3)ncnc21 5.04%, COc1ccc(OCC(=O)NNC(=O)c2ccc3c(=O)n4c(nc3c2)CCC4)cc1 8.67%, COc1ccc(S(=O)(=O)N2CCN(C(=O)c3ccco3)CC2)c(C)c1C 1.7%, O=C(O)c1cc(N2C(=O)C3C4C=CC(C4)C3C2=O)ccc1N1CCOCC1 (configuration not stated) 4.85%, O=C(Nc1nccs1)C1CCCN1/C=C/C(=O)C(F)(F)F (configuration not stated) -1.71%, C=CCNC(=O)c1n[nH]c2c1CC(C(C)(C)CC)CC2 (configuration not stated) 8.27%, CCN(Cc1ccccc1)C(=O)C1CCC(CNc2c(N3CCOCC3)c(=O)c2=O)CC1 (configuration not stated) 4.88%, C=CCN1CCN(C(=O)c2cc3c(s2)CCC(CC)C3)CC1 (configuration not stated) 5%, COCCn1c(SCC(=O)Nc2ccc3c(c2)OCCO3)nc2c(c1=O)SC(C)C2 (configuration not stated) 8.12%, CCN1C(=O)[C@H]2[C@@H](c3ccc(C)cc3)N3C(=O)N(c4ccc(OC)cc4)C(=O)[C@@]3(Cc3ccc(Cl)cc3)[C@H]2C1=O -2.48%, C/C(CC(=O)Nc1ccc(N(C)C)cc1)=N\NC(=O)c1ccc(Cl)cc1Cl 21.9%, C/C(CC(=O)Nc1ccc2c(c1)OCCO2)=N\NC(=O)c1ccc([N+](=O)[O-])cc1Cl 9.05%, Cc1ccc(-c2cc(C(=O)Nc3ccc(S(=O)(=O)Nc4onc(C)c4C)cc3)[nH]n2)c(O)c1 -1.18%, C#CCOCCOCCOCCNc1nc(N2CCOCC2)nc(N2CCN(C(=O)[C@H](Cc3ccc(O)cc3)n3cc([C@@H](N)C(C)CC)nn3)CC2)n1 (some centres not stated) 8.21%, COc1ccc(CN(C)Cc2c(O)ccc3ccccc23)cc1 9.58%, COc1cccc(CN(C)Cc2c(O)ccc3ccccc23)c1 3.54%, CCN(Cc1ccncc1)Cc1c(O)ccc2ccccc12 15.9%, CN(C)Cc1c(O)ccc2ccccc12 7.54%, COc1ccc(/C(N)=N/OC(=O)Cc2cccs2)cc1 5.03%, CCOC(=O)C(N=Nc1nn[nH]n1)C(C)=O (configuration not stated) 14.3%, CC(=O)Nc1c(F)cc(Br)cc1F 7.06%, COCCN(C(=O)c1ccccc1)c1nnc(-c2cccnc2)s1 3.74%, C=CCn1c(=O)/c(=C/c2ccc(Cl)cc2)s/c1=C(/C#N)c1nnc2n1CCCCC2 3.92%, C=CCn1c(=O)/c(=C/c2ccc(Cl)cc2)s/c1=C(\C#N)c1nnc2n1CCCCC2 0.47%, CN1CCN(Cc2nnc(-c3ccccc3)o2)CC1 7.8%, CC1=CC(C2CC(=O)N(c3ccc(C)cc3)C2=O)CC2C(=O)N(c3ccc(C)cc3)C(=O)C12 (configuration not stated) 1.51%, Cn1cc(Br)c(-c2cccc(N3C(=O)CC(C)(C)CC3=O)c2)n1 9.36%, Cc1cccc(-n2nc3c(c2NC(=O)CCCl)CSC3)c1 9.59%, Cc1ccc(-n2ncc(C(=O)Nc3cc(Cl)cc(Cl)c3)c2C2CCNCC2)cc1C 10.4%, COc1ccc(CSc2nncn2N)cc1[N+](=O)[O-] 2.61%, CC(=O)c1ccc(NC(=S)N2CCCC(CO)C2)cc1 (configuration not stated) 9.07%, OCC1CCCN(C(=S)Nc2ccc(Oc3ccccc3)cc2)C1 (configuration not stated) 11.8%, Cc1ccccc1NC(=O)c1cccc2c1C(=O)N(C1CCCCC1)C2 6.92%, COc1cc(NC(=O)c2cnc(NCc3ccccc3)nc2C)cc(OC)c1OC 10.3%, CCCC(=O)Nc1cc(OC)c(OC)cc1C(=O)O 0.59%, COc1cc2ccc(NC(C)=O)cc2cc1OC -17.4%, COc1cc(Cc2nccc3cc(OC)c(OC)cc23)c(NC(C)=O)cc1OC 8.79%, CCOC(=O)[C@@H]1[C@H]2COc3ccccc3[C@@H]2N2C(=O)N(c3cccc(Cl)c3)C(=O)[C@@]12C 7.95%, O=C(CCC(=O)Nc1ccc(F)cc1)N/N=C/c1cccnc1 7.44%, Cc1ccnc(NS(=O)(=O)c2ccc(NC(=O)c3snnc3C)cc2)n1 15.1%, c1ccc2c(c1)CCN(CCCNc1nc3ccccc3n3cnnc13)C2 5.26%, COc1cc(C)nc(NS(=O)(=O)c2ccc(C)cc2)n1 5.36%, Cc1ccc(S(=O)(=O)Nc2nc(C)cc(NN)n2)cc1 0.61%, COC(=O)c1ccsc1NC(=O)c1ccc2c(c1)OCCO2 0.64%, O=C(CCCN=C1NS(=O)(=O)c2ccccc21)OCC(=O)c1ccc(F)cc1 3.32%, Cc1cc(C(F)F)nn1CC(=O)NCc1ccc(Cl)cc1Cl 6.89%, CCCSc1nc2cc(OC)c(OC)cc2c(=N)n1CCCN1CCOCC1 20.6%, COc1cc2[nH]c(=S)n(CCCN3CCOCC3)c(=O)c2cc1OC 12.7%, Fc1cc2[nH]c(=S)[nH]c2c(Br)c1N1CCSCC1 8.85%, O=C(N/N=C/c1cccc(F)c1)c1csc2c1CCCC2 11.6%, C/C(=N\NC(=O)c1csc2ccccc12)c1ccc(O)cc1 26.2%, O=C(N/N=C/c1ccccc1O)c1cccc2ccccc12 11.8%, O=C(N/N=C/c1cccc(O)c1)c1csc2ccccc12 -6.14%, Cc1ccc(/C=N/NC(=O)c2csc3c2CCCC3)cc1 7.82%, O=C(N/N=C/c1ccccc1)c1cccc2ccccc12 7.64%, Cc1cc(S(=O)(=O)N2CC(=O)N(CCc3ccccc3)C(=O)C2)ccc1F 12.6%, CCC(C)N(CCNC(=O)c1ccc2c(c1)NC(=O)c1ccccc1S2)C1CCCCC1 (configuration not stated) 3.06%, COc1ccc(C(=O)CN2C(=O)NC3(CCCc4ccccc43)C2=O)c(OC)c1 (configuration not stated) 2.84%, CN(C(=O)CSc1nnc(-c2cccc(F)c2)n1N)C1CCS(=O)(=O)C1 (configuration not stated) 3.77%, Cc1csc(=O)n1CC(=O)OCC(=O)c1c(N)n(CC(C)C)c(=O)n(C)c1=O -0.27%, Cc1nc2ccccc2c(-c2ccccc2)c1CC(=O)O 5.79%, Cc1nc2ccccc2n1CC(=O)c1ccccc1 15.2%, COc1ccccc1OCC(=O)NCC1CCCN(C(=O)c2cccc(C)c2)C1 (configuration not stated) 12.2%, COc1ccc2sc3ccccc3c(=O)c2c1OC 2.12%, CN(C)CCNc1ccc(Cl)cc1[N+](=O)[O-] -0.93%, CN(C)CCNC(=O)c1cc2sc3ccccc3c2s1 11.4%, CCN(CC)CCNc1ccc(CO)c2oc3cc(Cl)ccc3c(=O)c12 4.45%, CCN(CC)CCNc1ccc(CO)c2oc3ccccc3c(=O)c12 16.8%, Cc1cc(O)cc2c(=O)c3ccccc3sc12 8.36%, O=c1c2ccccc2sc2c(CO)ccc(NCCN3CCCCC3)c12 27.3%, CCN(CC)CCNc1ccc(CO)c2sc3ccccc3c(=O)c12 16.6%
